For seven molecules, growth results are on record in PubChem BioAssay (NCI).

Among the test systems are HCT-15 colon; HT29 colon; SNB-75 CNS; SNB-19 CNS; U251 CNS; PC-3 prostate; SK-MEL-5 melanoma; UACC-62 melanoma; LOX IMVI melanoma; SK-MEL-28 melanoma; SK-MEL-2 melanoma; EKVX NSCLC; SN12C renal; UO-31 renal; TK-10 renal; ACHN renal; CAKI-1 renal; A498 renal; CCRF-CEM leukemia; MOLT-4 leukemia.
Common to all, as to assay: NCI-60 one-dose screen, 48 h (100 = growth as untreated, 0 = no growth, -100 = all killed)
What all share (settings): 10 µM unless noted

The panel holds about 83,000 compounds, 20% with a hit somewhere; the sample as a whole holds those more often.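 Testing used 96-well plates and a 48-hour single-concentration exposure. Example: -40 means 40% of the starting cells died.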 Unmarked numbers belong to inactive results. Activity calls are given as the source filed them. How the source made its calls: active means growth percent below 10; inactive means the rest.

On to `Nc1ccc(N)c2c1C(=O)c1cccc([N+](=O)[O-])c1C2=O`, for which the growth in the assay on HCT-15 colon is 27.7%; with HT29 colon, 44.7%; in the assay on SNB-75 CNS it was 22.6%; with SNB-19 CNS, 26.2%; in the assay on U251 CNS it was 33.7%; in the assay on PC-3 prostate, 49.3%. Further, the growth is 23.8% with SK-MEL-5 melanoma; 5.05% (active) with UACC-62 melanoma; 22.4% in the assay on LOX IMVI melanoma; 102% in the assay on SK-MEL-28 melanoma; 53.7% in the assay with SK-MEL-2 melanoma; 38.2% in the assay with EKVX NSCLC. The growth in the assay with SN12C renal was 25.9%; in the assay on UO-31 renal it was 33.4%; in the assay on TK-10 renal, 45.3%; with ACHN renal, 15.9%; in the assay with CAKI-1 renal, 5.03% (active); in the assay with A498 renal, -73.8% (active). Also, the growth in the assay with CCRF-CEM leukemia is 48.3%; in the assay with MOLT-4 leukemia, 46.5%.
`CC(=O)Cc1nsc(NC(=O)c2cc(-c3cc(Cl)ccc3Cl)oc2C)n1`: the growth with HCT-15 colon is 103%; in the assay with HT29 colon, 107%; in the assay on SNB-75 CNS, 94.7%; with SNB-19 CNS, 102%; in the assay on U251 CNS, 97.4%; in the assay on PC-3 prostate it was 96.8%. Besides, the growth in the assay on SK-MEL-5 melanoma was 99.1%; with UACC-62 melanoma it was 95%; with LOX IMVI melanoma it was 96.3%; in the assay with SK-MEL-28 melanoma it was 108%; with SK-MEL-2 melanoma, 101%; in the assay with EKVX NSCLC it was 98.4%. For the same molecule, the growth in the assay on SN12C renal is 101%; in the assay with UO-31 renal it was 107%; in the assay with TK-10 renal, 151%; in the assay on ACHN renal it was 106%; in the assay on CAKI-1 renal, 98.9%; with A498 renal, 105%. In addition, the growth with CCRF-CEM leukemia was 108%; in the assay on MOLT-4 leukemia it was 101%.
In the case of `COC(=O)c1c(C)nc(C)c2c1C(=O)C(Br)=C(NCCN1CCOCC1)C2=O`, the growth is 87.9% in the assay with HCT-15 colon; 68.2% in the assay with HT29 colon; 119% with SNB-75 CNS; 101% in the assay on SNB-19 CNS; 101% in the assay on U251 CNS; 86.3% in the assay with PC-3 prostate. In addition, the growth in the assay on SK-MEL-5 melanoma was 70.8%; in the assay with UACC-62 melanoma, 55.6%; in the assay on LOX IMVI melanoma it was 82.8%; in the assay with SK-MEL-28 melanoma, 113%; in the assay with SK-MEL-2 melanoma it was 99.4%; in the assay on EKVX NSCLC it was 100%. Besides, the growth was 89.5% in the assay with SN12C renal; 86.5% in the assay with UO-31 renal; 108% in the assay with TK-10 renal; 97.9% in the assay with ACHN renal; 91.4% with CAKI-1 renal; 92.4% with A498 renal. In addition, the growth in the assay on CCRF-CEM leukemia is 97.3%; in the assay on MOLT-4 leukemia, 99.3%.
As to `COC(=O)c1nc(-c2ccc(C)cc2)oc1N1CCOCC1`, the growth with HCT-15 colon is 84.8%; in the assay on HT29 colon, 86.8%; with SNB-75 CNS, 84.6%; with SNB-19 CNS, 94.9%; with U251 CNS it was 100%; in the assay on PC-3 prostate it was 110%. Besides, the growth in the assay on SK-MEL-5 melanoma is 103%; with UACC-62 melanoma it was 88%; in the assay on LOX IMVI melanoma, 107%; in the assay with SK-MEL-28 melanoma, 104%; with SK-MEL-2 melanoma it was 106%; in the assay on EKVX NSCLC, 92.8%. In addition, the growth with SN12C renal was 93.1%; in the assay on UO-31 renal it was 83.7%; in the assay with TK-10 renal it was 81.6%; in the assay with ACHN renal, 102%; in the assay with CAKI-1 renal it was 90.3%; in the assay on A498 renal, 77.4%. For the same molecule, the growth is 85% with CCRF-CEM leukemia and 80.8% with MOLT-4 leukemia.
In the case of `CCOC(=O)c1c(Nc2nc3ccccc3s2)sc2c1CCC(=O)C2`, the growth was 45.1% in the assay on HCT-15 colon; 55.4% with HT29 colon; 74.8% in the assay on SNB-75 CNS; 45.8% in the assay with SNB-19 CNS; 20.5% in the assay with U251 CNS; 22.2% with PC-3 prostate. Moreover, the growth with SK-MEL-5 melanoma was 61.2%; in the assay on UACC-62 melanoma it was 43.1%; in the assay with LOX IMVI melanoma it was 40.1%; in the assay with SK-MEL-28 melanoma it was 108%; with SK-MEL-2 melanoma, 103%; in the assay on EKVX NSCLC it was 42.8%. The growth is 36.8% with SN12C renal; 52.7% in the assay with UO-31 renal; 29.1% with TK-10 renal; 29.9% in the assay with ACHN renal; 42.8% in the assay with CAKI-1 renal; 59.1% in the assay on A498 renal. The growth is 16.9% in the assay with CCRF-CEM leukemia and 20.8% with MOLT-4 leukemia.
On to `CCOC(=O)c1c(N)sc2cc(O)ccc12`, for which the growth in the assay with HCT-15 colon was 97.1%; in the assay with HT29 colon it was 104%; with SNB-75 CNS it was 86.7%; with SNB-19 CNS it was 106%; in the assay with U251 CNS it was 98.9%; in the assay with PC-3 prostate, 103%. For the same molecule, the growth in the assay with SK-MEL-5 melanoma is 104%; in the assay with UACC-62 melanoma it was 92.3%; in the assay on LOX IMVI melanoma, 96.5%; in the assay with SK-MEL-28 melanoma, 92.7%; in the assay on SK-MEL-2 melanoma it was 110%; with EKVX NSCLC, 106%. Further, the growth with SN12C renal was 101%; in the assay with UO-31 renal it was 83%; in the assay on TK-10 renal, 101%; with ACHN renal, 98.2%; with CAKI-1 renal, 97.7%; with A498 renal, 104%. The growth was 111% in the assay on CCRF-CEM leukemia and 84.5% in the assay on MOLT-4 leukemia.
As to `CCN1CCN(CCOc2ccc(CNc3ccc4nc(CCC5CCCCC5)[nH]c4c3)cc2)CC1`, the growth was -17.7% (active) in the assay on HCT-15 colon; 8.35% (active) with HT29 colon; 79.8% in the assay on SNB-75 CNS; 39.3% with SNB-19 CNS; -19.7% (active) in the assay on U251 CNS; 42% in the assay with PC-3 prostate. The growth with SK-MEL-5 melanoma is -96.5% (active); in the assay on UACC-62 melanoma, -16.4% (active); with LOX IMVI melanoma, -78.6% (active); with SK-MEL-28 melanoma, -88% (active); with SK-MEL-2 melanoma, -3.49% (active); in the assay with EKVX NSCLC, 71.3%. The growth with SN12C renal was 67.8%; in the assay with UO-31 renal, -24.9% (active); in the assay with TK-10 renal it was 81.2%; in the assay with ACHN renal it was 40.9%; in the assay on CAKI-1 renal it was 0.23% (active); with A498 renal, 43.9%. The growth in the assay with CCRF-CEM leukemia was 8.27% (active); in the assay with MOLT-4 leukemia, 20%.
